Data as given in PubChem BioAssay AID1159580 (chemical genetic matrix, 2015).
About 2,000 (36%) of roughly 5,500 compounds were called active. Inconclusive results (about 18%) are left out. Cut-off read from the data, not from the text of the source: active = normalized growth mostly below about 0.91 (no sharp cut-off); inconclusive = no clear call, values can overlap the other calls; inactive = mostly above about 0.92. The list shows a part of the results.

Assay: chemical genetic growth profiling, strain panel (AID 1159580);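 note: tested at 20 µM; growth read once vehicle control cultures reached saturation at 30 °C; 1 = growth at the plate median or of vehicle wells; lower values mean less growth of the strain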
Settings: S. cerevisiae deletion strains, growth OD

Measured: normalized growth

CC(=O)O[C@H]1C[C@@H]2CC[C@@H]3[C@H](CC[C@@]4(C)[C@H]3C[C@H]([N+]3(C)CCCCC3)[C@@H]4OC(C)=O)[C@@]2(C)C[C@@H]1[N+]1(C)CCCCC1
inactive: locus YAL040C, strain CLN3, active compounds read low 0.985 | locus YCL061C, strain MRC1 (second series), active compounds read low 0.988 | locus YDR150W, strain NUM1, active compounds read low 0.998 | locus YDR363W, strain ESC2, active compounds read low 0.989 | locus YER002W, strain NOP16, active compounds read low 1 | locus YGR078C, strain PAC10, active compounds read low 0.996 | locus YNL128W, strain TEP1, active compounds read low 1 | locus YNL175C, strain NOP13, active compounds read low 1.03 | locus YNL197C, strain WHI3, active compounds read low 0.998 | locus YNL224C, strain SQS1, active compounds read low 0.984 | locus YNL322C, strain KRE1, active compounds read low 1.01 | locus YOR083W, strain WHI5 (second series), active compounds read low 0.959 | locus YPL055C, strain LGE1, active compounds read low 0.98 | locus YPL241C, strain CIN2, active compounds read low 0.987
